DRD3 antagonist = antagonists of human D3 dopamine receptor | max response, negative = inhibition, % | D3R cells, DiscoveRx beta-arrestin luminescence, antagonist mode; stronger effect = lower value | P35462 | hit rate 2.5% among 360,000 | AID 652054; in the data active means max response below about -50%; inconclusive means no clear call, values can overlap the other calls; further: on the % scale 0 is the no-effect control and ±100 the full control effect
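Cells expressing the human receptor were seeded at 1500 cells/well, incubated overnight at 37 degrees C in 5% CO2, then exposed to library compounds with dopamine controls for 90 minutes at 37 degrees C before luminescent detection.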
D1 antag = human D1 dopamine receptor antagonism; P21728; HEK293 TREx D1 cells, calcium flux, dopamine EC80; stronger effect = lower value; activity change, negative = inhibition, % at 10 µM; hit rate 3.2% among 360,000; AID 504652; in the data active means activity change below about -30%; further: on the % scale 0 is the no-effect control and ±100 the full control effect
Target sequence (P21728 whole entry, looked up): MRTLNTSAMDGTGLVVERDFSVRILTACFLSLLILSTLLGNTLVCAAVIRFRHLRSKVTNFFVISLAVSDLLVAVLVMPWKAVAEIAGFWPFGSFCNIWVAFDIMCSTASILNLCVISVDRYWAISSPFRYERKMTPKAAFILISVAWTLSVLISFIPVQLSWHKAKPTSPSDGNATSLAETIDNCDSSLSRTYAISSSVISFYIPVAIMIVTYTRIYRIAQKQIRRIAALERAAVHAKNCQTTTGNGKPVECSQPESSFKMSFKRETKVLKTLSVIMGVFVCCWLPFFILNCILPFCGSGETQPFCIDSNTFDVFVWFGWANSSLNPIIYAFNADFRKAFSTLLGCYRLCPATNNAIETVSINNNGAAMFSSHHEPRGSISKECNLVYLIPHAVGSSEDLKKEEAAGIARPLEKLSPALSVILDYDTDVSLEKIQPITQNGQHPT
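HEK293 T-REx cells expressing inducible, force-coupled D1 receptor; no-wash Ca dye, 30–90 min RT. Cmpd → 180 s read at 1 Hz → EC80 DA → 180 s read.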
D1 agonist = human D1 receptor agonism. P21728. HEK293 T-REx D1 cells, calcium flux, agonist mode. activation, % at 2 µM. hit rate 1% among 360,000. AID 504660; in the data active means activation above about 30%; further: 0% is about no effect
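Tetracycline-induced HEK293 TREx D1 cells, force-coupled to calcium signalling, were dye-loaded with a no-wash calcium kit. Compound was pin-added after a 10 s baseline. Fluorescence was read kinetically at 1 cycle/s for 180 s, with calcium rises flagged as agonism.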
D1 PAM = enhances dopamine response at the human D1 receptor | P21728 | HEK293 TREx D1 cells, calcium flux, dopamine EC20 potentiation | potentiation, % at 10 µM | hit rate 0.036% among 360,000; in the data active means potentiation above about 30%; further: 0% is about no effect
D3 ag = agonists of human D3 dopamine receptor; AID 652048; D3R DiscoveRx beta-arrestin cells, luminescence, 90 min; max activation, %; hit rate 0.58% among 410,000; in the data active means max activation above about 30%; further: 0% is about no effect
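Agonist mode: compounds and dopamine controls were applied to plated cells for 90 min at 37 degrees C after an overnight attachment at 1500 cells/well. Luminescent read-out followed 30 - 60 minutes at room temperature with DiscoveRx detection reagent.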
Starred values were filed as active, the others as inactive; ? = inconclusive; . = no result given; ! = a repeat was not active. Most compounds without a hit are left out; they make up all but 6% or so of the library.

SMILES	DRD3 antagonist	D1 antag	D1 agonist	D1 PAM	D3 ag
CCN(CC)S(=O)(=O)c1ccc(Cl)c(C(=O)Oc2cccnc2)c1	-11	0	3	1	0
Cc1cccc(OCc2nnc(SCC(=O)Nc3ccc(C)cc3C)o2)c1	.	3	-1	0	-13
CCSc1nc2sc3c(c2c(=O)n1-c1ccccc1C)CCN(C)C3	-10	26	2	1	-35
Cc1[nH]n(-c2ccccc2)c(=O)c1C(c1cccc([N+](=O)[O-])c1O)c1c(C)[nH]n(-c2ccccc2)c1=O	-70*	-13	7	-6	-11
COc1ccc(NC(=O)COc2ccc(-c3nn(C)c(=O)c4ccccc34)cc2)cc1	-18	-40*!	3	-4	-8
CC1=CC(=O)c2ccccc2C1=O	-53*	-3	-2	-2	6
CCOc1ccc(NC(=O)c2ccc(N3CC4CC(C3)c3cccc(=O)n3C4)c(NC(=O)CCN3CCOCC3)c2)cc1 (centres undefined)	-10	6	0	-2	-1
Cc1nn(CCC(=O)N2CCN(c3ccccc3F)CC2)c(C)c1S(=O)(=O)N1CCCC1	.	-2	5	0	-12
Nc1c(C(=O)Nc2ccc(Cl)c(C(=O)O)c2)sc2nc3c(cc12)CCCC3	14	-62*	13	-8	12
Cc1ccc(CSc2nnc(C)c(=O)n2N)cc1	5	-48*	1	3	1
O=S(=O)(O)CC(S)CS (centres undefined)	.	.	.	.	1
O=[N+]([O-])c1ccc(O)c(/C=N/n2cnnc2)c1	-83*	3	1	3	-11
CCN1CCC(N(Cc2ccc3c(c2)OCO3)C(=O)Nc2cc(Cl)ccc2C(=O)OC)CC1	.	-9	49*	-3	-26
Cc1ccn(-c2n[nH]c(C)c2[N+](=O)[O-])n1	6	4	8	20	-6
COc1cc(/C=N/N2CCN(Cc3ccc(C)cc3)CC2)cc(OC)c1O	-79*	-19	8	-1	-23
CCOC(=O)c1ccccc1NC(=O)CCc1nc(-c2ccc(C)cc2)no1	.	-9	8	0	-14
O=C(Oc1ccc2cc(Br)ccc2c1)N1CCCCCC1	.	-7	41*	-1	.
Cc1ccc(Cl)c(NC(=O)COC(=O)c2ccccc2C(=O)c2ccc(Cl)c([N+](=O)[O-])c2)c1Cl	-71*	-16	2	-3	-23
Cc1cc(NS(=O)(=O)c2ccc(NC(=O)C(CC(C)C)N3C(=O)c4ccccc4C3=O)cc2)nc(C)n1 (centres undefined)	-9	-18	2	0	-7
CCN(CC)CCCn1c(C)cc2c(c1=O)C(c1ccccc1)C(C#N)=C(N)O2 (centres undefined)	-20	-23	0	-7	-12
CC(C)c1ccc(/C=C/C(=O)Nc2nc3ccc([N+](=O)[O-])cc3s2)cc1	10	6	-1	-4	0
CC1(Oc2ccc(Cl)cc2)CCN(Cc2ccc(-c3ccccn3)cc2)C1 (centres undefined)	-121*	.	.	.	-9
CCN1CCN(c2ccc(S(=O)(=O)N3CCCCC3)cc2NC(=O)c2ccccc2)CC1	-8	15	2	7	0
Cc1nc2ccc(NC(=O)c3cncc(Br)c3)cc2s1	-23	-36*	0	-11	-3
CC(C)CN1CCC(Oc2cccc(C(=O)NCCc3ccccc3)c2)CC1	4	-38*	6	-3	-22
SMILES	DRD3 antagonist	D1 antag	D1 agonist	D1 PAM	D3 ag
Cc1cccc(NC(=O)CN2CCN(C(=O)CNC(=O)c3ccc(-c4ccccc4)cc3)CC2)c1C	0	.	.	.	-1
O=[N+]([O-])c1ccc2nc(NN=Cc3ccc(O)cc3)sc2c1	-52*	.	.	.	-4
Cc1ccc(CCNC(=O)CCCn2nc(C)c3c(C)n(-c4ccccc4)nc3c2=O)cc1	.	4	3	-2	-4
O=C(NCc1cccs1)C(=O)NCC(c1ccco1)N1CCN(c2ccccc2F)CC1 (centres undefined)	22	21	0	1	73*
CN1CCCc2cc3c(C(F)(F)F)cc(=O)oc3nc21	6	2	53*	-1	2
Cc1ccc(C)c(NC(=O)CSc2ccc(-c3cccs3)nn2)c1	2	-81*	1	-7	8
Cc1ccc(-n2nc3c(N4CCC(C(=O)NC(C)C)CC4)nnc(C)c3c2C)cc1	.	10	3	2	-17
O=C(Nc1ccc(Cl)cc1Cl)c1cc2ccccc2o1	13	25	8	-1	-9
O=C(NNC(=O)c1cccc(O)c1)Nc1ccc([N+](=O)[O-])cc1	-57*	2	3	16	-6
Cc1ccc(Cn2c(=O)c3cccnc3n(Cc3ccc(C)cc3)c2=O)cc1	.	-30*	0	-7	4
Cc1ccc(C)c(-n2c(-c3ccc(Br)cc3)csc2=NC(=O)c2ccccc2F)c1	7	-42*	8	12	2
CCOC(=O)c1c(C)[nH]c(C)c1S(=O)(=O)N1CCC(C(=O)Nc2ccccc2CC)CC1	.	-37*	0	3	-2
N#C/C(=C\c1ccc(OCCN2CCOCC2)cc1)C(=O)Nc1ccccc1	3	-30*	7	-7	0
COc1ccc2nc(SCC(O)c3cccc(Br)c3)[nH]c2c1 (centres undefined)	.	-9	-1	-2	-4
CCCCCn1c(CN2CCN(c3ccc(OC)cc3)CC2)nc2c1c(=O)[nH]c(=O)n2C	.	2	0	-1	-17
Cc1cc(C)n(C(C)CC(=O)Nc2ccc(C)c(N(C)C)c2)n1 (centres undefined)	.	-7	2	-3	-17
CC(C)OC(=O)c1ccccc1C(=O)c1ccc(N)c([N+](=O)[O-])c1	-3	-34*	-1	-5	0
O=S(=O)(Nc1nc2ccccc2s1)c1cnc(Cl)c(Br)c1	-1	-2	7	-3	-5
C/C=C(\C)C(=O)Nc1cccc(C2=NOC3(C2)C[C@@H](C(N)=O)N(C(=O)c2cc([N+](=O)[O-])cc([N+](=O)[O-])c2C)C3)c1 (some centres undefined)	7	-3	2	-2	-23
CCCC(CCC)C(=O)NC1CCN(Cc2ccccc2)CC1	-15	-6	5	-6	-26
COc1ccc(C(=O)Nc2sc3c(c2C#N)CCN(C(C)=O)C3)cc1	11	1	1	2	-5
CCOc1ccc2nc(NC(=O)c3nc(SCc4ccccc4C)ncc3Cl)sc2c1	.	10	1	-2	-13
COc1ccc(S(=O)(=O)Nc2cccc3c2O[C@@H](CN(C)Cc2ccc(C(=O)O)cc2)[C@@H](C)CN([C@H](C)CO)C3=O)cc1	3	.	.	.	50*
CCOc1ccc(Nc2nc(N)c(C(=O)c3ccccc3Cl)s2)cc1	.	81	9	3	70*
